# The supplement of paper PMC7724964
# T1: STAM 1-143 VHS (domain begin residue: 1, domain end residue: 143), Q92783
# T1 chain: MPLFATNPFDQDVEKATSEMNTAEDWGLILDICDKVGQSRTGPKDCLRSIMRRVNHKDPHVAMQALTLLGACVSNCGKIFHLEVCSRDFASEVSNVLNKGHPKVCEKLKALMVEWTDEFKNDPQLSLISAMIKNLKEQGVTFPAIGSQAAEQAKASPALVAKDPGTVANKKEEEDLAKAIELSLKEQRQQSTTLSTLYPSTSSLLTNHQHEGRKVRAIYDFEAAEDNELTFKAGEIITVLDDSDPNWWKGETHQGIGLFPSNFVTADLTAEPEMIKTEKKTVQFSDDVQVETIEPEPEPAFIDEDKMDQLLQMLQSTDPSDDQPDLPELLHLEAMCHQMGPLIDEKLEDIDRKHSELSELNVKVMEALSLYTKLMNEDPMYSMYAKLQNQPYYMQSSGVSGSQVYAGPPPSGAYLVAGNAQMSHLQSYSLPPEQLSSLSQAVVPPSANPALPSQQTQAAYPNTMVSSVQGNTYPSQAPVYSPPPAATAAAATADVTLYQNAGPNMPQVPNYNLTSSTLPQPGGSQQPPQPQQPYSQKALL
# T2: SPSB2 26-221 SPRY (domain begin residue: 26, domain end residue: 221), Q99619
# T2 chain: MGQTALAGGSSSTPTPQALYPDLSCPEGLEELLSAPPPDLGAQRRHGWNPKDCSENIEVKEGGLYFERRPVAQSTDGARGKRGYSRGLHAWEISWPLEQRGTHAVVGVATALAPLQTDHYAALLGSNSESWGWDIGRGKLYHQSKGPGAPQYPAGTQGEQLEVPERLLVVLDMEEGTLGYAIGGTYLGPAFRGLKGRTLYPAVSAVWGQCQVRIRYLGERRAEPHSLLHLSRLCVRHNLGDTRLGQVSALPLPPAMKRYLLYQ
# T3: SPSB4 1-273 SPRY (domain begin residue: 1, domain end residue: 273), Q96A44
# T3 chain: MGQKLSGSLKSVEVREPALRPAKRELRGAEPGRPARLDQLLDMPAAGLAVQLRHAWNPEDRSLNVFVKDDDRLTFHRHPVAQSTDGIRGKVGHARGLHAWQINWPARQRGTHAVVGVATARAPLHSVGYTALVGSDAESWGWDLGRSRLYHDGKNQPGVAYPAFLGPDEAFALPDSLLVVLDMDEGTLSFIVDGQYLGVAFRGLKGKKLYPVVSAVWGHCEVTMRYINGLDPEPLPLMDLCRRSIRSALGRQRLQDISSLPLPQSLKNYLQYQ
# How the values were obtained:
# Test in all cases: phage ELISA signal ratio (GST-PRM binding over GST background); higher = stronger binding of peptide-phage to the PRM
# [1] = target: T1, STAM 1-143 VHS (domain begin residue: …
# In short: (§1)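 Each value is the phage ELISA signal on the glutathione S-transferase (GST)-domain fusion divided by the signal on GST alone. Human peptide recognition domains were expressed in 96-well plates, fused to the C-terminus of GST, and selected against an M13 phage library carrying randomized, cysteine-free, glycine-flanked hexadecapeptides on the gene-8 major coat protein. After five selection rounds, approximately 48 individual clones from rounds 4 and 5 were tested by phage ELISA, and positive clones were sequenced.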
# [2] = target: T2, SPSB2 26-221 SPRY (domain begin …
# In short: as §1
# [3] = target: T3, SPSB4 1-273 SPRY (domain begin residue: …
# In short: as §1
# [4] = target: SUB1 58-127 PC4 (domain begin residue: 58, domain end residue: 127), P53999
# In short: as §1
binder,measurement,setting,value
HESMVMFTDEFFQQYL,phage ELISA signal ratio,[1],5.23
PFDAWPIGWEIQQQYF,phage ELISA signal ratio,[1],8.91
QERNHHDPHALWESLF,phage ELISA signal ratio,[1],20.8
HSEIWLMTYLDSLAMY,phage ELISA signal ratio,[1],13
YPQWLASSRGEMNNNI,phage ELISA signal ratio,[2],36.2
EPYMIQVPWESHWDVH,phage ELISA signal ratio,[1],9.25
RFPMYDHNANLLPLPQ,phage ELISA signal ratio,[2],38.1
HLEQDWNGNWLMNEKD,phage ELISA signal ratio,[2],41.2
PEFLDENNNVDVGHTW,phage ELISA signal ratio,[2],38.3
QMDYNQNMPSIQWARE,phage ELISA signal ratio,[3],8.15
AYVWDDWVWTSLPWVE,phage ELISA signal ratio,[1],6.69
PARDINNNAATAYINV,phage ELISA signal ratio,[2],39.5
YEIMENNNWLNNAGVF,phage ELISA signal ratio,[2],40.1
EYTLDENANMEQLWEV,phage ELISA signal ratio,[2],35.8
MDWNNNWNHSLESTQN,phage ELISA signal ratio,[2],36.1
MDFTDVNGNLLNAFTA,phage ELISA signal ratio,[2],38.3
KKDWNNNIEAWLVGEE,phage ELISA signal ratio,[2],36.6
NPHSHQQFMQAVENHI,phage ELISA signal ratio,[1],22.2
KQDYLNVTDWNNNAVM,phage ELISA signal ratio,[2],44.7
MVQDSINNNNWLVPWV,phage ELISA signal ratio,[3],7.42
WDFVGEWDSNNNTVTR,phage ELISA signal ratio,[3],7.05
NKHDTEEFMVRTFLSE,phage ELISA signal ratio,[1],6.48
DEEEWWWQFQSHQLPE,phage ELISA signal ratio,[4],8.77
GFEFHPVYDWNNNIQK,phage ELISA signal ratio,[2],36.6
TQFNMHDEALFMTKLF,phage ELISA signal ratio,[1],19.2
DQEWLSKPWQFWAMDM,phage ELISA signal ratio,[1],4.69
MEKDMNGNMAVFEMHH,phage ELISA signal ratio,[2],39.2
WDLDWAVSDHNGNVMV,phage ELISA signal ratio,[2],41.6
DKYWPVDPNNNMPRFG,phage ELISA signal ratio,[2],37.4
